Assay results published in PubChem BioAssay AID1159580 (chemical genetic matrix, 2015).
Values joined by “and” are separate entries in the source; they are usually repeats but may differ in a detail not shown here. Equal values may be shown once. Among all 5,500 compounds or so, about 2,000 (36%) were called active. Another 18% or so got no clear call; they are omitted. Rule as the data show it: active = normalized growth mostly below about 0.91 (no sharp cut-off); inconclusive = no clear call, values can overlap the other calls; inactive = mostly above about 0.92. Some of the results follow.

Assay: chemical genetic growth profiling, strain panel (AID 1159580);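 also: tested at 20 µM; growth read once vehicle control cultures reached saturation at 30 °C; 1 = growth at the plate median or of vehicle wells; lower values mean less growth of the strain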
Settings: S. cerevisiae deletion strains, growth OD

Measured: normalized growth

O=C(Nc1ccccc1)c1ccccc1O
active: locus YBR021W, strain FUR4, stronger effect = lower value 1.18 [resistant] | locus YKR001C, strain vps1, stronger effect = lower value 0.897 | locus YLR113W, strain HOG1, stronger effect = lower value 0.791 | locus YOR184W, strain ser1, stronger effect = lower value 0.861
inactive: locus YBR229C, strain ROT2, stronger effect = lower value 1.01 | locus YCL029C, strain bik1, stronger effect = lower value 0.953 | locus YDL035C, strain GPR1, stronger effect = lower value 0.954 | locus YDL074C, strain BRE1, stronger effect = lower value 0.904 | locus YDL101C, strain DUN1, stronger effect = lower value 0.956 | locus YDL185W, strain tfp1, stronger effect = lower value 0.927 | locus YDL192W, strain arf1, stronger effect = lower value 0.941 | locus YDR101C, strain arx1, stronger effect = lower value 0.953 | locus YDR162C, strain NBP2, stronger effect = lower value 0.963 | locus YDR318W, strain mcm21, stronger effect = lower value 0.981 | locus YDR388W, stronger effect = lower value 0.988 | locus YDR502C, strain sam2, stronger effect = lower value 0.939 | locus YEL061C, strain CIN8, stronger effect = lower value 0.995 | locus YER110C, stronger effect = lower value 0.962 | locus YER155C, strain BEM2, stronger effect = lower value 0.98 | locus YER167W, strain BCK2, stronger effect = lower value 0.982 | locus YGL078C, strain dbp3, stronger effect = lower value 0.943 | locus YGL086W, strain mad1, stronger effect = lower value 0.966 | locus YGL248W, strain PDE1, stronger effect = lower value 0.981 | locus YGR078C, strain PAC10, stronger effect = lower value 0.94 | locus YGR135W, strain pre9, stronger effect = lower value 0.944 | locus YGR229C, strain SMI1, stronger effect = lower value 0.909 | locus YGR252W, strain gcn5, stronger effect = lower value 0.847 | locus YHR030C, strain SLT2, stronger effect = lower value 0.992 and 0.935 | locus YHR079C, strain IRE1 (second series), stronger effect = lower value 0.979 | locus YHR079C, strain IRE1, stronger effect = lower value 0.921 | locus YHR094C, strain hxt1, stronger effect = lower value 0.989 | locus YHR129C, strain ARP1, stronger effect = lower value 0.991 | locus YHR200W, strain rpn10, stronger effect = lower value 0.963 | locus YIL066C, strain RNR3, stronger effect = lower value 0.986 | locus YIL073C, strain SPO22, stronger effect = lower value 0.874 | locus YIL125W, strain kgd1, stronger effect = lower value 0.984 | locus YIR030C, strain dcg1, stronger effect = lower value 0.976 | locus YJL095W, strain BCK1, stronger effect = lower value 0.929 and 0.932 | locus YJL134W, strain LCB3, stronger effect = lower value 0.987 | locus YJL168C, strain set2, stronger effect = lower value 0.992 | locus YJL187C, strain SWE1 (second series), stronger effect = lower value 0.941 | locus YJR043C, strain POL32, stronger effect = lower value 0.924 | locus YJR066W, strain TOR1, stronger effect = lower value 0.901 | locus YKL009W, strain mrt4, stronger effect = lower value 0.891 | locus YKL068W, stronger effect = lower value 0.964 | locus YKL085W, strain MDH1 (second series), stronger effect = lower value 0.98 | locus YKL085W, strain MDH1, stronger effect = lower value 0.98 | locus YLR039C, strain RIC1, stronger effect = lower value 0.949 | locus YLR058C, strain SHM2, stronger effect = lower value 0.99 | locus YLR102C, strain apc9, stronger effect = lower value 0.976 | locus YLR262C, strain YPT6, stronger effect = lower value 0.945 | locus YLR268W, strain sec22, stronger effect = lower value 0.916 | locus YLR330W, strain CHS5, stronger effect = lower value 0.983 | locus YLR342W, strain FKS1 (second series), stronger effect = lower value 0.968 | locus YLR371W, strain rom2, stronger effect = lower value 0.964 | locus YLR418C, strain cdc73, stronger effect = lower value 0.934 | locus YML016C, strain PPZ1, stronger effect = lower value 1 | locus YML032C, strain rad52, stronger effect = lower value 0.98 | locus YML124C, strain tub3, stronger effect = lower value 0.988 | locus YMR078C, strain ctf18, stronger effect = lower value 0.956 | locus YMR223W, strain ubp8, stronger effect = lower value 0.941 | locus YMR307W, strain GAS1, stronger effect = lower value 0.986 | locus YNL067W, strain RPL9B, stronger effect = lower value 0.9 | locus YNL153C, strain GIM3, stronger effect = lower value 0.94 | locus YNL183C, strain NPR1, stronger effect = lower value 0.885 | locus YNL233W, strain BNI4, stronger effect = lower value 0.945 | locus YNL250W, strain rad50, stronger effect = lower value 0.952 | locus YNL271C, strain bni1, stronger effect = lower value 0.959 | locus YNL298W, strain CLA4, stronger effect = lower value 0.971 | locus YNL307C, strain MCK1, stronger effect = lower value 0.974 | locus YNR052C, strain pop2, stronger effect = lower value 0.978 | locus YOL012C, strain htz1 1.23 | locus YOL147C, strain pex11, stronger effect = lower value 0.987 | locus YOR061W, strain CKA2, stronger effect = lower value 0.997 | locus YOR069W, strain VPS5, stronger effect = lower value 0.995 | locus YOR136W, strain idh2, stronger effect = lower value 0.983 | locus YOR144C, strain elg1, stronger effect = lower value 0.994 | locus YOR231W, strain MKK1, stronger effect = lower value 0.929 | locus YOR316C, strain cot1, stronger effect = lower value 0.989 | locus YPL055C, strain LGE1, stronger effect = lower value 0.921 | locus YPL241C, strain CIN2, stronger effect = lower value 0.994 | locus YPL256C, strain CLN2, stronger effect = lower value 0.901 | locus YPR119W, strain clb2, stronger effect = lower value 0.98 | locus YPR141C, strain kar3, stronger effect = lower value 0.969 | locus YPR163C, strain tif3, stronger effect = lower value 0.982 | locus YPR167C, strain met16, stronger effect = lower value 0.966 | strain wtn01, stronger effect = lower value 0.907
